Screening results from PubChem.
Hits are enriched below; roughly 2.3% of the tested compounds scored in any of these assays.
SENP7 inh = blocks the human protease SENP7; Q9BQF6; recombinant SENP7, Z-RLRGG-aminoluciferin luminescence, 40 min; inhibition, % at 5 µM; hit rate 1.5% among 330,000; AID 434973;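 active means inhibition above about 50% at the single test dose, limit read from the data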
SENP8 block-1 = inhibitors of human SENP8 protease; Q96LD8; hit rate 1.2% among 330,000; purified SENP8, Z-RLRGG-aminoluciferin cleavage, luminescence; inhibition, % at 10 µM; in the data active means inhibition above about 50%
SENP6 block = SENP6 protease inhibition; Q9GZR1; Recombinant SENP6 catalytic domain, aminoluciferin luminescence; inhibition, % at 10 µM; hit rate 1.8% among 330,000;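 active means inhibition above about 50% at the single tested dose, limit read from the data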
Target sequence (Q9GZR1 628-1112 limits assumed): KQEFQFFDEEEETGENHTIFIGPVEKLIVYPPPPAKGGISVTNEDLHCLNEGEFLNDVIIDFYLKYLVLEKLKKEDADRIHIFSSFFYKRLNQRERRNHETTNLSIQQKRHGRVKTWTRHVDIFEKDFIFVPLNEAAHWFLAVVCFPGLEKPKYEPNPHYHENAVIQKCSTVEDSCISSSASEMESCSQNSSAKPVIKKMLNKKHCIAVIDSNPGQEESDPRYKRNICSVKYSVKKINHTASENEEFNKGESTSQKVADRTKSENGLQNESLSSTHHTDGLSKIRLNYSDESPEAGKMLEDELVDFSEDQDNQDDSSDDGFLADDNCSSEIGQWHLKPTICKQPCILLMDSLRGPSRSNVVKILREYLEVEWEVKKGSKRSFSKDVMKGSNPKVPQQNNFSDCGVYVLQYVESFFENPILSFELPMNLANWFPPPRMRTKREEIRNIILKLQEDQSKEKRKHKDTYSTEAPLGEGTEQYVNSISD
SENP8 block-2 = inhibitors of human SENP8 protease; inhibition, % at 20 µM; Q96LD8; recombinant SENP8, Nedd8 substrate fluorescence; AID 602440; hit rate 0.64% among 360,000; in the data active means inhibition mostly above about 40%, no sharp cut-off; inactive means mostly below about 27%
HSP90 refold inh = HSP90 refolding inhibition in rabbit reticulocyte lysate; AID 1789; hit rate 0.91% among 290,000; inhibition, % at 5.6 µM; luciferase refolding luminescence, 3 h;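 active means inhibition above the screen-wide mean plus 3 SD, computed separately per campaign, cut at about 16% in these data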;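 further: inhibitors lower the luminescence because luciferase stays unfolded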
LGR2 antag = Drosophila LGR2 receptor signaling inhibition; HEK293 LGR2, CRE-luciferase, bursicon-stimulated, 4 h; inhibition, % at 9.99 µM; hit rate 0.35% among 380,000;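 active means drop in luminescence signal, shown as inhibition above about 50% in the replicate tests, limit read from the data, passing the limit was not always enough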;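 further: agonist challenge used bursicon conditioned medium at about half maximal strength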
Hits are given with their value.

For O=C1C(=O)c2ccccc2C([O-])=C1[n+]1ccccc1 the results were SENP7 inh inactive, SENP8 block-1 inactive, SENP6 block inactive, SENP8 block-2 59, HSP90 refold inh inactive and LGR2 antag inactive.
For Cc1noc(C)c1NC(=O)N(C)C[C@H]1Oc2c(NS(=O)(=O)c3ccccc3)cccc2C(=O)N([C@@H](C)CO)C[C@@H]1C the results were LGR2 antag inactive.
Screening C=CCN1C(=O)/C(=C/c2ccc(OC(C)=O)c(OCC)c2[N+](=O)[O-])SC1=S returned SENP8 block-2 65, HSP90 refold inh inactive and LGR2 antag inactive.
`O=c1c(O)c(-c2ccc(O)c(O)c2)oc2cc(O)cc(O)c12` gave SENP7 inh inactive, SENP8 block-1 inactive, SENP6 block 53, SENP8 block-2 33 and HSP90 refold inh inactive.
Screening COc1ccc(-c2noc(Cc3ccccc3OC)n2)cc1 returned SENP7 inh inactive, SENP8 block-1 inactive, SENP6 block inactive, SENP8 block-2 inactive and HSP90 refold inh inactive.
`COc1cccc(NC(=O)c2cc3cccc(OC)c3o/c2=N\O)c1` gave SENP7 inh 82, SENP8 block-1 inactive, SENP6 block inactive and HSP90 refold inh inactive.
`C[C@H]1CN([C@@H](C)CO)C(=O)c2cccc(NC(=O)Nc3ccc(F)cc3)c2O[C@H]1CN(C)S(=O)(=O)c1ccccc1` gave LGR2 antag inactive.
Cn1c(O)c(/C=N/NC(=O)c2cc3ccccc3cc2O)c2ccccc21 was read as SENP7 inh inactive, SENP8 block-1 92.8, SENP6 block 97.1, SENP8 block-2 inactive, HSP90 refold inh inactive and LGR2 antag inactive.
`O=c1[nH]c(CSc2ccccn2)nc2c1oc1ccccc12` gave SENP7 inh inactive, SENP8 block-1 inactive, SENP6 block inactive, SENP8 block-2 inactive, HSP90 refold inh inactive and LGR2 antag 80.
For Cc1cc(C(=O)COc2ccccc2C(N)=O)c(C)n1CC1CCCO1 (stereo not drawn) the results were SENP7 inh inactive, SENP8 block-1 inactive, SENP6 block inactive, SENP8 block-2 inactive, HSP90 refold inh inactive and LGR2 antag inactive.
Screening CCN1CC(=O)N2[C@H](CO)[C@H](c3ccc(Br)cc3)[C@@H]2C1 returned LGR2 antag inactive.
Cc1cccc(N(CC(=O)NCc2ccccc2)C(=O)Cn2nnc(-c3ccc(C)o3)n2)c1 was read as SENP7 inh inactive, SENP8 block-1 inactive, SENP6 block inactive, SENP8 block-2 inactive, HSP90 refold inh inactive and LGR2 antag inactive.
For COc1cc(NC(=O)c2cccc3c(-c4cnn(C)c4)coc23)cc(OC)c1OC the results were SENP8 block-2 inactive and LGR2 antag 73.
CC(C)=CCC/C(C)=C/CNC(=O)C[C@H]1C[C@H](C(=O)N2CCOCC2)[C@@]2(C)c3[nH]c4ccc(Cl)cc4c3CCN2C1=O was read as SENP7 inh inactive, SENP8 block-2 inactive and LGR2 antag 63.1.
O=C(Nc1ccc(S(=O)(=O)Nc2nccs2)cc1)c1ccc(F)cc1 was read as SENP7 inh inactive, SENP8 block-1 inactive, SENP6 block inactive, SENP8 block-2 inactive, HSP90 refold inh inactive and LGR2 antag inactive.
Screening C[C@@H]1CN([C@H](C)CO)C(=O)c2cccc(NC(=O)Nc3ccc4c(c3)OCO4)c2O[C@H]1CN(C)CC1CCCCC1 returned LGR2 antag inactive.
For O=C(C[C@H]1CC[C@H](NS(=O)(=O)c2ccc(F)cc2)[C@H](CO)O1)NC1CCCCC1 the results were LGR2 antag inactive.
`Cc1ccc(-c2noc(COc3ccccc3C)n2)cc1` gave SENP7 inh inactive, SENP8 block-1 inactive, SENP6 block inactive, SENP8 block-2 inactive and HSP90 refold inh inactive.
Cc1ccccc1S(=O)(=O)N1[C@H](C#N)[C@H](c2ccc(C#CC3CCCCC3)cc2)[C@H]1CO was read as LGR2 antag 76.
`C[C@@H]1CCCCO[C@H](CN(C)C(=O)Nc2ccc3c(c2)OCO3)[C@H](C)CN([C@@H](C)CO)C(=O)c2cc(NC(=O)CCCN(C)C)ccc2O1` gave LGR2 antag inactive.
`N#Cc1c(N)sc(=S)c2c1CCN(Cc1ccccc1)C2` gave SENP7 inh 79.1, SENP8 block-1 96.4 and SENP6 block 94.2.
O=C(NCCN1CCCCC1)Nc1cccc(F)c1 was read as SENP7 inh inactive, SENP8 block-1 inactive, SENP6 block inactive, SENP8 block-2 inactive, HSP90 refold inh 16.1 and LGR2 antag inactive.
Screening O=C(Cn1ncc(Cl)c(Cl)c1=O)N1CCc2ccccc21 returned SENP8 block-2 inactive, HSP90 refold inh inactive and LGR2 antag 70.
Screening COc1cc(C(=O)Nc2nc(-c3cccs3)cs2)cc(OC)c1OC returned SENP7 inh inactive, SENP8 block-1 inactive, SENP6 block inactive, SENP8 block-2 inactive, HSP90 refold inh inactive and LGR2 antag 59.
For CCOc1ccc(N=Nc2c(=O)[nH]n3c(C)cc(C)nc23)cc1 the results were SENP7 inh inactive, SENP8 block-1 inactive, SENP6 block inactive, SENP8 block-2 53, HSP90 refold inh inactive and LGR2 antag inactive.
`COCC(=O)N1CC2(CCN(S(C)(=O)=O)CC2)c2c(n(C)c3cc(OC)ccc23)[C@H]1CO` gave LGR2 antag inactive.
For CC(=O)Oc1ccc(/C=C2/C(=O)N(c3ccccc3)N=C2C)cc1 the results were SENP7 inh inactive, SENP8 block-1 inactive, SENP6 block inactive, SENP8 block-2 44.9, HSP90 refold inh inactive and LGR2 antag inactive.
For COc1cc(N=Nc2ccccc2C(=O)O)ccc1O the results were SENP7 inh inactive, SENP8 block-1 inactive, SENP6 block inactive, SENP8 block-2 inactive, HSP90 refold inh inactive and LGR2 antag inactive.
O=C(NC[C@H]1[C@H](c2ccccc2)[C@@H](CO)N1C(=O)C1CC1)NC1CCCC1 was read as LGR2 antag inactive.
`Cc1nn(-c2ccccc2)c2c1C(c1c(C)[nH]c(C#N)c1C)C(C#N)=C(N)O2` (stereo not drawn) gave SENP7 inh inactive, SENP8 block-1 inactive, SENP6 block inactive, SENP8 block-2 inactive and HSP90 refold inh 36.4.
For CCCC(=O)Nc1ccc2c(c1)C(=O)N(C)[C@H]1CC[C@@H](CC(=O)NCCc3ccccc3)O[C@@H]1CO2 the results were LGR2 antag inactive.
`O=C(c1cccc([N+](=O)[O-])c1)c1cc2ccccc2o1` gave SENP7 inh inactive, SENP8 block-1 inactive, SENP6 block inactive, SENP8 block-2 inactive, HSP90 refold inh inactive and LGR2 antag inactive.
C[C@@H]1CN([C@@H](C)CO)C(=O)c2ccccc2-c2ccccc2CO[C@H]1CN(C)C(=O)Nc1ccc(F)cc1 was read as LGR2 antag inactive.
Screening COc1ccc(OC)c(NC(=O)COC(=O)c2c3c(nc4ccccc24)CCCC3)c1 returned SENP7 inh inactive, SENP8 block-1 inactive, SENP6 block inactive, SENP8 block-2 inactive, HSP90 refold inh inactive and LGR2 antag 70.6.
For O=C1c2ccccc2C(=O)C1(O)O the results were SENP7 inh inactive, SENP8 block-1 62 and SENP6 block 57.
